The values below come from PubChem BioAssay (Tox21).

Molecules are shown by their SMILES. Values without a mark were called inactive. Inconclusive results are not listed. Activity calls are given as the source filed them. Unless noted, calls come from the whole dose curve.

Experiment [1] is described as follows: Nuclear factor erythroid 2-related factor 2/antioxidant responsive element (Nrf2/ARE) small molecule agonists: qHTS cell viability counter screen in human keratinocytes (AID 1919968; active = well fitted curve in the direction sought with a large enough effect in the repeat runs; an effect the other way counts as inactive or inconclusive; note: nearly all actives have a fitted effect of over 55% in size). A digest of the protocol:
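KeratinoSens cells (HaCaT keratinocytes stably carrying an ARE-luciferase reporter) were seeded at 1,500 cells/well and rested 5 h at 37 C/5% CO2. They were then exposed to compounds in DMSO for 23 h. Viability was read by CellTiter-Fluor fluorescence after 1 h.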
In general terms: qHTS replaces the single test concentration by a dilution series.

Experiment [2] is described as follows: Nuclear factor erythroid 2-related factor 2/antioxidant responsive element (Nrf2/ARE) small molecule agonists: luciferase reporter gene qHTS assay in human keratinocytes (AID 1919969). Note: nearly all actives have a fitted effect of over 35% in size. Note: potency is the fitted concentration of half-maximal effect. Background: Reporter assays use an easily measured gene product as a stand-in for the process of interest.
The target in experiment [3] is Gonadotropin-releasing hormone receptor (Homo sapiens) (UniProt P30968). Description: Human gonadotropin-releasing hormone receptor (GnRHR) small molecule agonists, calcium flux assay in GnRHR-HEK293 cells (AID 1920063). Note: nearly all actives have a fitted effect of over 35% in size. A digest of the protocol:
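HEK293 cells stably expressing human GnRHR were plated 18 h at 37 °C, loaded with calcium dye 1 h at 37 °C, then given compound in agonist mode; fluorescence (Ex/Em 480/540) read kinetically for 3 min at 1 s intervals.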
A general note: Calcium assays in cells follow changes in intracellular calcium, usually with a dye or a luminescent sensor.

Experiment [4] addresses KiSS-1 receptor (Homo sapiens) (UniProt Q969F8). Description: Human kisspeptin (KISS1R) small molecule agonists, calcium flux assay in KISS1R-HEK293 cells (AID 1920064; active = well fitted curve in the direction sought with a large enough effect in the repeat runs; an effect the other way counts as inactive or inconclusive). A digest of the protocol: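 HEK293 cells stably expressing human KISS1R were plated 18 h at 37 °C, loaded with calcium dye for 1 h at 37 °C, then given compound by pin tool. Fluorescence (Ex/Em 480/540) was read kinetically for 3 min.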

Experiment [5] can be described thus: G protein-coupled receptor (GPCR) small molecule agonists, calcium flux assay: HEK293 wild type cell line counter screen (AID 1920065). A digest of the protocol:
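Cells were plated and cultured 18 h at 37 C/5% CO2, then loaded with calcium dye for 1 h at 37 C. Compounds in DMSO were pin-transferred in agonist mode, and fluorescence (Ex/Em 480/540) was read kinetically for 3 min at 1 s intervals.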

Experiment [6] is described as follows: p53 small molecule agonists, cell-based qHTS assay with human liver microsomes: qHTS cell viability counter screen (AID 1963579). Note: nearly all actives have a fitted effect of over 45% in size. In outline:
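Metabolic activation used human liver microsomes and NADPH, both 0.5 mg/mL final, over 16 hours at 37 C on p53RE-bla cells (4,000/well). Cytotoxicity measured by CellTiter-Glo luminescence, 30 min at room temperature.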

Experiment [7] is described as follows: p53 small molecule agonists, cell-based qHTS assay with rat liver microsomes: qHTS cell viability counter screen (AID 1963580). Note: nearly all actives have a fitted effect of over 45% in size. A digest of the protocol: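 Intracellular ATP, by CellTiter-Glo luminescence, defines viability. HCT-116 p53RE-bla cells, 4,000 per well, were compound-treated in the presence of rat liver microsomes and NADPH for 16 h at 37 C.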
A short description of experiment [8]: p53 small molecule agonists, cell-based qHTS assay: qHTS cell viability counter screen (AID 1963581). Note: nearly all actives have a fitted effect of over 45% in size. A digest of the protocol:
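p53RE-bla HCT-116 cells were exposed to compounds for 16 h at 37 C; after the beta-lactamase FRET read in the same wells, CellTiter-Glo was added and luminescence (intracellular ATP) read after 30 min at room temperature.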

Experiment [9] has as its target 5-hydroxytryptamine receptor 2A (Homo sapiens) (UniProt P28223). The experiment in a line: 5-hydroxytryptamine receptor 2A (HTR2A) small molecule antagonists, cell-based qHTS assay (AID 1963586). Note: nearly all actives have a fitted effect of over 45% in size. In outline: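 Antagonist-mode intracellular calcium assay: DOI (4 nM) added after 5 min compound pre-incubation at room temperature to dye-loaded HTR2A-CHO cells. Fluorescence followed for 3 min, sampled every second.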

The target is the same in experiment [10]. The experiment in a line: 5-hydroxytryptamine receptor 2A (HTR2A) small molecule agonists, cell-based qHTS assay (AID 1963587). Note: nearly all actives have a fitted effect of over 30% in size. In outline:
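Kinetic calcium-flux fluorescence (2 min, 1 sec intervals) after compound addition in agonist mode. HTR2A-CHO cells were cultured 18 h, then dye-loaded 1 h at 37 C.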

Experiment [11] concerns the target Muscarinic acetylcholine receptor M1 (Homo sapiens) (UniProt P11229). The experiment in a line: Cholinergic receptor muscarinic 1 (CHRM1) small molecule antagonists, cell-based qHTS assay (AID 1963588). Note: nearly all actives have a fitted effect of over 40% in size. A digest of the protocol:
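CHRM1-CHO calcium-flux assay, antagonist mode. Cells were seeded 18 h, dye-loaded 1 h at 37 C and given compound for 5 min at RT, then acetylcholine was added at 50nM. FDSS fluorescence was read 3 min; 15 concentrations, three runs.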

The target is the same in experiment [12]. The experiment in a line: Cholinergic receptor muscarinic 1 (CHRM1) small molecule agonists, cell-based qHTS assay (AID 1963589). Note: nearly all actives have a fitted effect of over 35% in size. A digest of the protocol:
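CHO cells stably expressing human CHRM1, seeded 18 h at 37 C/5% CO2, dye-loaded 1 h at 37 C, then given compound in agonist mode; intracellular calcium fluorescence read kinetically at 1 s intervals. Fifteen concentrations, three independent runs.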

A short description of experiment [13]: cAMP Responsive Elements (CRE) small molecule agonists, cell-based qHTS assay (AID 1963590). A digest of the protocol: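 CRE-bla HEK 293T cells in DMEM with 10% dialyzed FBS, NEAA, pyruvate and 25 mM HEPES were plated 18 h at 37 C/5% CO2, then exposed to compounds in DMSO for 3 h before LiveBLAzer B/G FRET substrate addition.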
Experiment [14] in a line: cAMP Responsive Elements (CRE) small molecule antagonists, cell-based qHTS assay (AID 1963591; active = well fitted inhibition curve with a large enough effect in the signal ratio in the repeat runs, not every such curve was filed as active; the % refers to the signal ratio). In outline: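 CRE-bla HEK293T cells were plated 18 h at 37 °C/5% CO2, pinned with compound in DMSO, then stimulated with NKH477 at 0.25 uM final for 3 h. LiveBLAzer B/G FRET substrate was added and plates incubated 2 h at room temperature.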
Experiment [15] deals with Beta-2 adrenergic receptor (Homo sapiens) (UniProt P07550). The experiment in a line: Adrenergic beta2 receptor (ADRB2) small molecule antagonists, cell-based qHTS assay (AID 1963592). Note: series mostly up to about 92 µM; nearly all actives have a fitted effect of over 50% in size. In outline:
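Cells (CHO, stable ADRB2 overexpression) incubated 18-20hr at 37C; compounds added from DMSO; agonist mix (1nM isoproterenol, 100uM IBMX, 25uM Ro-20-1724) added; 0.5hr RT; d2-cAMP and anti-cAMP-cryptate added; 1hr RT; 665/615 nm read.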

Experiment [16] has the same target. The experiment in a line: Adrenergic beta2 receptor (ADRB2) small molecule agonists, cell-based qHTS assay (AID 1963593).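 Note: CHO cells stably overexpressing human ADRB2.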 A digest of the protocol:
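CHO cells stably over-expressing ADRB2 were plated overnight at 37C, then dosed with compounds plus a stimulation mix containing 100uM IBMX and 25uM Ro-20-1724 for 0.5hr at room temperature. cAMP was measured by HTRF competition, 1hr.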

In experiment [17] the target is D(2) dopamine receptor (Homo sapiens) (UniProt P14416). The experiment in a line: Dopamine D2 receptor (DRD2) small molecule agonists, cell-based qHTS assay (AID 1963594). Note: nearly all actives have a fitted effect of over 35% in size. A digest of the protocol:
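cAMP accumulation in DRD2-HEK293 cells measured by HTRF after 1 h detection; compounds added 10 min before NKH477 (200nM […]) forskolin-analogue stimulation, 30 min at room temperature, with Ro20-1724 present at 0.1 mM final.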

Experiment [18] has the same target. The experiment in a line: Dopamine D2 receptor (DRD2) small molecule antagonists, cell-based qHTS assay (AID 1963595; active = well fitted inhibition curve with a large enough effect in the signal ratio in the repeat runs, with a control signal flat; the % refers to the signal ratio). A digest of the protocol:
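Cells were plated and grown for 24 h at 37 °C. Ro20-1724 (0.1 mM final) went in first, then compound for 10 min. NKH477 (200 nM) with quinpirole (12 nM) followed for 30 min at RT, then HTRF detection reagents for 1 h.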

Sequence of Muscarinic acetylcholine receptor M1 (Homo sapiens) (P11229 whole entry, looked up): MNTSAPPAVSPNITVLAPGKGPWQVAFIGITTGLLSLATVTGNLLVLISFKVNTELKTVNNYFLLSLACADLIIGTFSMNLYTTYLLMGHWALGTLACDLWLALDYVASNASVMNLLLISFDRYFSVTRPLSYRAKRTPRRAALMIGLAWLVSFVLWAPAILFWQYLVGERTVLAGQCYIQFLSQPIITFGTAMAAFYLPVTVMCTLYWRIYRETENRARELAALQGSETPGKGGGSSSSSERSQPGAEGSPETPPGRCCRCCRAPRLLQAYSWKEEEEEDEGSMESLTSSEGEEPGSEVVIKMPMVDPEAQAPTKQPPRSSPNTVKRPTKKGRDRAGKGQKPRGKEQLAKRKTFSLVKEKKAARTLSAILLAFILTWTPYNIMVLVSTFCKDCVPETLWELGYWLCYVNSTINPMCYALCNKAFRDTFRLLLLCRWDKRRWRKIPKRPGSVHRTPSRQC
Sequence of Beta-2 adrenergic receptor (Homo sapiens) (P07550 whole entry, looked up): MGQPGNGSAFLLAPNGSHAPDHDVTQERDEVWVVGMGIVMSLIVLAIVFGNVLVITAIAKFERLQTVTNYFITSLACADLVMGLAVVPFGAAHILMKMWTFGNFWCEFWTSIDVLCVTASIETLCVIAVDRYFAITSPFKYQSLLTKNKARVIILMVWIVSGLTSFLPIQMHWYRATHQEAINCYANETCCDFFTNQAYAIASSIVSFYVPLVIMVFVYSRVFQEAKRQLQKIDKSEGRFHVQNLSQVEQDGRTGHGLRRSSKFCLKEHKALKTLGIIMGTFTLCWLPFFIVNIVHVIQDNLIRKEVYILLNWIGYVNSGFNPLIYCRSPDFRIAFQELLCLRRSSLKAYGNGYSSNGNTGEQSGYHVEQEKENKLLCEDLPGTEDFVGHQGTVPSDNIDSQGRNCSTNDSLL
Sequence of KiSS-1 receptor (Homo sapiens) (Q969F8 whole entry, looked up): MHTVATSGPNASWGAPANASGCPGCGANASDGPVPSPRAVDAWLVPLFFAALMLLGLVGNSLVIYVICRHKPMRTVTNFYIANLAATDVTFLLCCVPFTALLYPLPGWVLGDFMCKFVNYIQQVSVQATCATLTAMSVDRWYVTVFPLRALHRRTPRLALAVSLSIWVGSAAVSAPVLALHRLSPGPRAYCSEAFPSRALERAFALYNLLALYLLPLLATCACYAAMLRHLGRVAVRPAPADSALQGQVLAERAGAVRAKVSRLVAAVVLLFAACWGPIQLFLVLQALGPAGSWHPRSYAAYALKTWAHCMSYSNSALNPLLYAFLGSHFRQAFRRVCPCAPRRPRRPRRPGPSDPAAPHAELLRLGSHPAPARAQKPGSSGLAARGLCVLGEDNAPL
Sequence of Gonadotropin-releasing hormone receptor (Homo sapiens) (P30968 whole entry, looked up): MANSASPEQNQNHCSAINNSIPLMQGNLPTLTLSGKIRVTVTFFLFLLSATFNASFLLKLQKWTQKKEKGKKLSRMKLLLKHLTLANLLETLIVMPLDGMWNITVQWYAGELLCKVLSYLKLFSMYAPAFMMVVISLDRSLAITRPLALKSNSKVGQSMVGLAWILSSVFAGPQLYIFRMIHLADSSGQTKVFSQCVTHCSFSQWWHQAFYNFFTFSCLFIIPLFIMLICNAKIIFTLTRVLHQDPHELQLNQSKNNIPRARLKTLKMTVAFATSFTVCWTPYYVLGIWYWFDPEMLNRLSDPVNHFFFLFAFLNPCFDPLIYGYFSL
Sequence of 5-hydroxytryptamine receptor 2A (Homo sapiens) (P28223 whole entry, looked up): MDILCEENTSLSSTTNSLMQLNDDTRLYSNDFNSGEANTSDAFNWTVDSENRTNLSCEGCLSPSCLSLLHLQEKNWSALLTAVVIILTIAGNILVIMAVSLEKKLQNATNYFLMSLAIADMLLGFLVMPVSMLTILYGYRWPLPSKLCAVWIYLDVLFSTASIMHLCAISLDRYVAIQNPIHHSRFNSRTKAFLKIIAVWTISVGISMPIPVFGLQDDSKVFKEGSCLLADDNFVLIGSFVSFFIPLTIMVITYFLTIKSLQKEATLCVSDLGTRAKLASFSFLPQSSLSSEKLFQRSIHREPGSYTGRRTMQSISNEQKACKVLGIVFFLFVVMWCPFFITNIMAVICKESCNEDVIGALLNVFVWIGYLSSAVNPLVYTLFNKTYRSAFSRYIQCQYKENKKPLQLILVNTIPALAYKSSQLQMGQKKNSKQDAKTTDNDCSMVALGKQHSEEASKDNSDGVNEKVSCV
Sequence of D(2) dopamine receptor (Homo sapiens) (P14416 whole entry, looked up): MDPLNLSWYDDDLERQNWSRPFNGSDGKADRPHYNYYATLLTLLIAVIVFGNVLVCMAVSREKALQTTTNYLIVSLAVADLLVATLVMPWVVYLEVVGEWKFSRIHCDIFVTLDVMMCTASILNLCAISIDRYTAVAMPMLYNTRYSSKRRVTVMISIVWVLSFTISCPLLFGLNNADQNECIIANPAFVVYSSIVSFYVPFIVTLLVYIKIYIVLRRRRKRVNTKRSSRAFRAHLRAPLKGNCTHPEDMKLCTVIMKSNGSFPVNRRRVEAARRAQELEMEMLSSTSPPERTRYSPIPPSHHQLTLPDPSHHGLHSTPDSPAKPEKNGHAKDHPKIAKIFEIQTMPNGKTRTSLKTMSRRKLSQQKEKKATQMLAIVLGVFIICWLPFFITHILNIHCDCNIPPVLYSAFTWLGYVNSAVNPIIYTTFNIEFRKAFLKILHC

As for `CCCCC(CC)COC(=O)COc1cc(Cl)c(Cl)cc1Cl` (stereo not drawn), the Potency entry in experiment [1], in experiment [2], in [3], in [4], in [5] and in experiment [6] was “inactive” each time. The Potency entry in experiment [7], in experiment [8], in [9], in experiment [10], in [11] and in experiment [12] was “inactive” throughout. Moreover, the Potency entry in experiment [13], in [14], in experiment [15], in [16], in experiment [17] and in [18] was “inactive” throughout.

Take `O=C(O)Cc1ccc(OCCNC[C@H](O)c2ccccc2)cc1`: the Potency result in experiment [1], in [3], in experiment [4], in experiment [5], in experiment [6] and in [7] was “inactive” throughout. Besides, the Potency result in [8], in experiment [9], in [10], in [11], in experiment [12] and in [13] was “inactive” in each case. Further, the Potency result in experiment [14], in [15] and in experiment [17] was “inactive” each time. The Potency in experiment [2] is 33.5 µM (active).

On to `CCN[C@H]1C[C@H](C)S(=O)(=O)c2sc(S(N)(=O)=O)cc21`, for which the Potency result in experiment [1], in [2], in [3], in experiment [4], in [5] and in experiment [6] was “inactive” each time. Besides, the Potency entry in experiment [7], in [8], in experiment [9], in [10], in [11] and in [12] was “inactive” throughout. The Potency entry in [13], in experiment [14], in experiment [15], in [16], in [17] and in experiment [18] was “inactive” each time.

Regarding `NCc1ccccc1`, the Potency result in [1], in experiment [2], in [3], in [4], in experiment [5] and in experiment [6] was “inactive” throughout. The Potency result in experiment [7], in experiment [8], in experiment [9], in [10], in [11] and in experiment [12] was “inactive” in each case. The Potency entry in [13], in experiment [14], in [15], in experiment [16], in [17] and in experiment [18] was “inactive” in each case.

For `Cc1ccccc1N=C(N)N=C(N)N`, the Potency result in [1], in experiment [2], in experiment [3], in [4], in [5] and in experiment [6] was “inactive” in each case. Also, the Potency result in experiment [7], in [8], in experiment [9], in [10], in [11] and in experiment [12] was “inactive” in each case. Moreover, the Potency result in experiment [13], in experiment [14], in experiment [15], in experiment [16] and in [18] was “inactive” in each case.

For the compound `CCC(C)(CCC(C)C)C(=O)O` (stereo not drawn), the Potency entry in [1], in [2], in [3], in [4], in experiment [5] and in experiment [6] was “inactive” in each case. Also, the Potency result in experiment [7], in experiment [8], in [9], in experiment [10], in experiment [11] and in experiment [12] was “inactive” in each case. In addition, the Potency entry in experiment [14] and in [15] was “inactive” throughout.

With `C=CC(=O)NC(C)(C)C`, the Potency result in experiment [1], in experiment [2], in experiment [3], in experiment [4], in [5] and in experiment [6] was “inactive” throughout. Further, the Potency entry in experiment [7], in experiment [8], in [9], in experiment [10], in [11] and in experiment [12] was “inactive” throughout. Further, the Potency result in [13], in experiment [14], in [15], in experiment [17] and in experiment [18] was “inactive” throughout.
